To fix the notation:
T1: UNK ZnF1-3 (human, UniProt Q9C0B0 31-174)
T1 sequence: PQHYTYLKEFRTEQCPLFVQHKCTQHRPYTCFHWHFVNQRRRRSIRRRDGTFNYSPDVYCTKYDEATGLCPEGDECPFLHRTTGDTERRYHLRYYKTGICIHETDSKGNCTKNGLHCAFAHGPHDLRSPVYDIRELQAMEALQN

B1: chrX:71482573:71482574:-_ENSMUSG00000031328_ENSMUST00000144429|mus_hu|FALSE|FALSE (ssRNA)
RNA: GGGAGUUCUACAGUCCGACGAUCCUGCCACUGAGAAAGGGCUCUUAGGGAUGGGAUCCCCUCCAUAAGUGACAUUGACGCCUACUGGACCCUGCUGGACAGGCGUGUACUUGACUGUGUAGGUGUUGUCAUGGUGGUCGAUGACAACAGAGGAUUGAGCAUCA
B2: chr6:38652254:38652255:-_ENSG00000124767_ENST00000373365|hu_hu|hu_hu_hu_mus_False|18_28 (ssRNA)
RNA: GGGAGUUCUACAGUCCGACGAUCCGAGAACUUCAUAGCAGGGAAGUCAAGCUUCUGCAGGAGGGUCAGUCCAAGAACCCUCGUAUAAAAAUCCAGGGACUUCUUAGGAUCCUUCACUCGUAGCAUGGUUUGCUGCAGUAGAAACAACAGAGGAUUGAGCAUCA
B3: chr18:67804014:67804015:+_ENSMUSG00000024537_ENSMUST00000025418|mus_hu|FALSE|FALSE (ssRNA)
RNA: GGGAGUUCUACAGUCCGACGAUCACAAUCGGUAUAGAAGUAACCAAUCUUAGACAUAUUCAGUGUAGAAAUAAUCAGAUCCAUUGCAAGCUGGCCAACAUUUCCAACAGAUACUGCUGGCCUGAAGAUGGGAGUGGAGAGGGACAACAGAGGAUUGAGCAUCA
B4: 58380664_58380784_167_CDS_ENSMUSG00000075700_ENSMUST00000107924|mouse|control|control (ssRNA)
RNA: GGGAGUUCUACAGUCCGACGAUCCUUGAGCAGCGGCCCGGUGGCGUACUGCAUCUUUAAUCUCUUGCUGGGCACGCCGCCCAGGUUGGCAGAGGCCUCGCUGCGGACCACCGCCGACGCCGCCACCAGCAGAAGCAGCAGGAGCAACAGAGGAUUGAGCAUCA
B5: 5649169_5649289_955_CDS_ENSG00000160633_ENST00000592224|human|control|control (ssRNA)
RNA: GGGAGUUCUACAGUCCGACGAUCACAGUCCGUCCUCUCGCCAUCGCCUGGCUGCUCCGCGGGCUCCCUUUUCACUACCGCUAACAGGCUGUCUGCCUUGCUCGACUGAGCGUGUGCUGUUGACUCGCUGGCCAAAUCUAAAUCCAACAGAGGAUUGAGCAUCA
B6: chr14:53325254:53325255:-_ENSG00000073712_ENST00000341590|hu_hu|FALSE|FALSE (ssRNA)
RNA: GGGAGUUCUACAGUCCGACGAUCAACCACUUUGCAAUCUACUUCAGUACAAAUGAAGGACAAUCGUACUUCAUCUGCAAACUCUACGGUGACCAUUUUGAUUUCCCAGUUGACAUUCCACUGUUUCAUGUUGCUGAAACGCCACAACAGAGGAUUGAGCAUCA
B7: 93044292_93044412_1315_3pUTR_ENSMUSG00000027217_ENSMUST00000111265|mouse|control|control (ssRNA)
RNA: GGGAGUUCUACAGUCCGACGAUCAGGAACAGCUGGUCCCAGGCCAGCCCUAGGUCCUUGUAGAGCCCAUGCCCCUUGCUUUAGAGCCUAGGUGAGGCCCCUUCAUGUCUGUCUUUUUUGUUUGUUUGUUUGUUUAUUUAAAAACAACAGAGGAUUGAGCAUCA
B8: chr1:235505951:235505952:+_ENSG00000152904_ENST00000391855|hu_mus|motif|central (ssRNA)
RNA: GGGAGUUCUACAGUCCGACGAUCUUUGUAGGCUUUAGCUUCAAGCUCUCUAAGAGUGUGUCGAGUGUAUGCAAAAGAACCGGCAUCCUCCAGGUACUGCACACAAUACUUUUUAAUAUCUAUAUUCUCUGUUCUCUGGCGCAGCAACAGAGGAUUGAGCAUCA
B9: 52190027_52197400_608_3pUTR_ENSMUSG00000020402_ENSMUST00000102758|mouse|control|control (ssRNA)
RNA: GGGAGUUCUACAGUCCGACGAUCGUUGAUGUGCUCCCUCUUGUACCCUGUCUUGAUUUUAGCAUUUUUUUUCCCAGUGUUCGGCGAGAAUGACGAAUCAAAGGUGAGCUUCAGUCCACGAGCAAGCUGGUCUUCCACAGUGAUCAACAGAGGAUUGAGCAUCA
B10: chr17:60770872:60770873:+_ENSG00000011028_ENST00000303375|hu_hu|hu_hu_hu_mus_True|68_88 (ssRNA)
RNA: GGGAGUUCUACAGUCCGACGAUCUCUUUAAAAAAAAAAAAAAAAAGUUUAAAAACAAUAGCACAUUAUUUAAAAAAAGAACUACAAUAGAGGGUCCGCUUUGAGUUUUUGUUCACAUCGUCCUGCACUGGGACACGGGGACUGCAACAGAGGAUUGAGCAUCA
B11: chr17:60770872:60770873:+_ENSG00000011028_ENST00000303375|hu_hu|hu_hu_hu_mus_True|68_78 (ssRNA)
RNA: GGGAGUUCUACAGUCCGACGAUCUCUUUAAAAAAAAAAAAAAAAAGACAAACAAUAAUAAUGGCACAUUUAAAAAAAGAACUACAAUAGAGGGUCCGCUUUGAGUUUUUGUUCACAUCGUCCUGCACUGGGACACGGGGACUGCAACAGAGGAUUGAGCAUCA
B12: chr17:60770872:60770873:+_ENSG00000011028_ENST00000303375|hu_hu|hu_hu_hu_mus_True|48_68 (ssRNA)
RNA: B10 RNA with U47A, U48C, U49A, A52C, C55U, U87A, A88G, G89A, G91A, U94G
B13: 71650973_71651093_4703_CDS_ENSG00000075292_ENST00000264447|human|control|control (ssRNA)
RNA: GGGAGUUCUACAGUCCGACGAUCGUAAUCCAGUUUAGAAAGCUUGCCUUGCAGGGCUGAGAUCCUUCCACUGCCUCCUCUGGUAAGACUGCUCUGAGUAGGUUUGAAUUUACUGCUGCUUUCUGCCAAGCCUGACCUGGCACUCAACAGAGGAUUGAGCAUCA
B14: chr9:14812383:14812384:-_ENSMUSG00000031934_ENSMUST00000164273|mus_mus|mus_mus_mus_hu_True|38_108 (ssRNA)
RNA: GGGAGUUCUACAGUCCGACGAUCAUAGCUCAAGUAGAUACACGCUAACAGUAUAAUGAUGAGUGUCAGCAGGCGGCAGCUAAUGUACUUGAUGAUUAAAUGACUAGAAUUUUUCUUUGUCUUCAAGUACUGCUCCACAAUUGGCAACAGAGGAUUGAGCAUCA
B15: chr13:120183613:120183614:-_ENSMUSG00000025453_ENSMUST00000099149|mus_hu|FALSE|FALSE (ssRNA)
RNA: GGGAGUUCUACAGUCCGACGAUCGUAAAUAAAACUAAUCAGCGUUCCUGAUGUCUUUAAAAGGUCAGCUUCAUGAACACCUAAUGUUGGAUUAACCAUAGGGGCUCGCACUUUGACCACCAAAUCAGAAGCCAGCACUUCCUUCAACAGAGGAUUGAGCAUCA
B16: chr7:34927866:34927867:-_ENSMUSG00000052997_ENSMUST00000102746|mus_mus|FALSE|FALSE (ssRNA)
RNA: GGGAGUUCUACAGUCCGACGAUCGCUUUUGGCAGCAUCUUCAGCUUGUUUUGGCCCCACUUUUUCAGGGCUGUCACCAACUACUUCAAAUUCAACAUCCUUUCCAAGAUCUUCACUAUGAAGAAUGUUGAUCAGCAAAGUAUACAACAGAGGAUUGAGCAUCA
B17: chr6:52144354:52144355:-_ENSG00000112118_ENST00000229854|hu_hu|FALSE|FALSE (ssRNA)
RNA: GGGAGUUCUACAGUCCGACGAUCGGCUGGGGCCUUCUCCGGCAUCUCCUGGAUGGUGAUGGUCUGGUGAUCCUUGUAGACAGAAAGGCCAUAUUCUGUCUCAAGGGGAUUGUUCUCCUCAUCCUUGGUAGGAUAGACAGAGCUCAACAGAGGAUUGAGCAUCA
B18: chrX:15845472:15845473:-_ENSG00000182287_ENST00000329235|hu_hu|motif|central (ssRNA)
RNA: GGGAGUUCUACAGUCCGACGAUCCCACAAGAAGUCAUCAACAAGGGAGGAGAGUUAUGUCAGUCCAAUUUCUUCAAGAACACGGCGUGGGGUUUCAGCUUCCUCCUGCAGUAGAUCAGCCUGCUCAAUUGCUUUAAGGACAUUCAACAGAGGAUUGAGCAUCA
B19: chr2:121258011:121258012:+_ENSMUSG00000027248_ENSMUST00000028683|mus_mus|FALSE|FALSE (ssRNA)
RNA: GGGAGUUCUACAGUCCGACGAUCCUUGCCUUGUAUCAAAUCUUUAUUAUCUUCCGUCAUAUGAGGACAGAGACCAAAAAUGCUAUCCUGAAUAAAUUUCUUGAUCUUGCCACUGGUCAUUUUCUUUUCAGUAUAUGCCACAGUCAACAGAGGAUUGAGCAUCA
B20: chr16:45382771:45382772:-_ENSMUSG00000022661_ENSMUST00000163230|mus_mus|mus_mus_mus_hu_True|1_78 (ssRNA)
RNA: GGGAGUUCUACAGUCCGACGAUCCUGGGUCAUGUUAUAAGACAAAUGGACAGGGAGAGCAUGCUUUUCAAAAAAUGUGAGCUAUUGUCUAAGACUAACAAUAUUUAUCUAGCUAUAAAAAUAAGUUAAAUGAAUAAACAUUACCAACAGAGGAUUGAGCAUCA
B21: chr16:45382771:45382772:-_ENSMUSG00000022661_ENSMUST00000163230|mus_mus|mus_mus_mus_hu_True|8_78 (ssRNA)
RNA: GGGAGUUCUACAGUCCGACGAUCCUGGGUCAUGUUAUAAGACAAAUGGACAGGGAGAGCAUGCUUUUCAAAAAAUGUGAGCUAUUGUCUAAGACUAACAAUAUUUAUCUAGCUAUAAAAAUAAGUUUUAAAUGGACGUUAAGACAACAGAGGAUUGAGCAUCA
B22: chr15:42481402:42481403:-_ENSG00000166887_ENST00000318006|hu_hu|FALSE|FALSE (ssRNA)
RNA: GGGAGUUCUACAGUCCGACGAUCCUUUGAAACCGUAGUGAUUUGUUGAAAUGUCAAUAGGUCAUGGACAUAAAUGUUAUUUUCUAACAAGCUGACCAGAAUCUUAAACUGGGAAACCACAUGGAUCUGCUGAAUCUUUUUGGACAACAGAGGAUUGAGCAUCA
B23: chr16:45382771:45382772:-_ENSMUSG00000022661_ENSMUST00000163230|mus_mus|mus_mus_mus_hu_True|18_78 (ssRNA)
RNA: GGGAGUUCUACAGUCCGACGAUCCUGGGUCAUGUUAUAAGACAAAUGGACAGGGAGAGCAUGCUUUUCAAAAAAUGUGAGCUAUUGUCUAAGACUAACAAUAUUUAUCUAGCUAUAUAAAAAUAAGAAAUGAAUAAGUUAAGACAACAGAGGAUUGAGCAUCA

Substitutions are numbered along the chain they refer to. In all, about 24,000 sequences were measured (“enrichment r”: median about 0.99, highest 2% from about 3.7 on). The full list was thinned out, with the highest values kept by preference.

The target in this assay is T1, UNK ZnF1-3. The experiment in a line: nsRBNS (natural sequence RNA bind-n-seq); RBNS binding buffer (assumed for nsRBNS): 25 mM Tris pH 7.5, 150 mM KCl, 3 mM MgCl2, 0.01% Triton X-100, 500 ug/ml BSA, 20 U/ml SUPERase-In, 4 C; UNK is unkempt and MSI1 is Musashi-1; names of the RNAs are library labels; protein concentration not given here; high values mean tight binding.
B1 showed a binding signal of 0.8 enrichment R.

Consider B2, for which the binding signal came to 0.508 enrichment R.

With B3, the binding signal is 1.13 enrichment R.

In the case of B4, the binding signal was 0.563 enrichment R.

Take B5: the binding signal amounted to 0.689 enrichment R.

B6 showed a binding signal of 0.398 enrichment R.

B7 came in with a binding signal of 0.554 enrichment R.

Turning to B8, the binding signal was determined as 1.14 enrichment R.

B9 gave a binding signal of 0.961 enrichment R.

B10 registered a binding signal of 6.65 enrichment R.

In turn, B11 registered a binding signal of 5.39 enrichment R.

Consider B12, for which the binding signal turned out to be 5.29 enrichment R.

B13 came in with a binding signal of 0.641 enrichment R.

Turning to B14, the binding signal was 0.675 enrichment R.

B15 had a binding signal of 0.662 enrichment R.

As to B16, the binding signal worked out at 0.727 enrichment R.

For the molecule B17, the binding signal turned out to be 0.84 enrichment R.

In turn, B18 had a binding signal of 1.51 enrichment R.

Take B19: the binding signal was 1.28 enrichment R.

In turn, B20 gave a binding signal of 4.46 enrichment R.

Molecule B21 gave a binding signal of 5.26 enrichment R.

B22: the binding signal worked out at 0.563 enrichment R.

Take B23: the binding signal turned out to be 10 enrichment R.

The values above are taken from article PMC12136788.
